# Experimental data from article PMC4336329 (PLoS ONE, 2015).
# Screen size: about 310,000 compounds; about 14,000 (4.5%) showed an effect of 50% or more. Effects have a minus sign here. This is one part of a sample in which strong results are shown more often than they occur.
# Target: human ether-à-go-go-related gene (hERG) potassium channel (human, UniProt Q12809)
# Assay: primary screen, population patch clamp on CHO cells stably expressing hERG; higher = less effect of the substance
# 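Note: peak tail current of the secondary pulse compared with the same well before compound.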
# Chain of human ether-à-go-go-related gene (hERG) potassium channel (Q12809 whole entry, looked up): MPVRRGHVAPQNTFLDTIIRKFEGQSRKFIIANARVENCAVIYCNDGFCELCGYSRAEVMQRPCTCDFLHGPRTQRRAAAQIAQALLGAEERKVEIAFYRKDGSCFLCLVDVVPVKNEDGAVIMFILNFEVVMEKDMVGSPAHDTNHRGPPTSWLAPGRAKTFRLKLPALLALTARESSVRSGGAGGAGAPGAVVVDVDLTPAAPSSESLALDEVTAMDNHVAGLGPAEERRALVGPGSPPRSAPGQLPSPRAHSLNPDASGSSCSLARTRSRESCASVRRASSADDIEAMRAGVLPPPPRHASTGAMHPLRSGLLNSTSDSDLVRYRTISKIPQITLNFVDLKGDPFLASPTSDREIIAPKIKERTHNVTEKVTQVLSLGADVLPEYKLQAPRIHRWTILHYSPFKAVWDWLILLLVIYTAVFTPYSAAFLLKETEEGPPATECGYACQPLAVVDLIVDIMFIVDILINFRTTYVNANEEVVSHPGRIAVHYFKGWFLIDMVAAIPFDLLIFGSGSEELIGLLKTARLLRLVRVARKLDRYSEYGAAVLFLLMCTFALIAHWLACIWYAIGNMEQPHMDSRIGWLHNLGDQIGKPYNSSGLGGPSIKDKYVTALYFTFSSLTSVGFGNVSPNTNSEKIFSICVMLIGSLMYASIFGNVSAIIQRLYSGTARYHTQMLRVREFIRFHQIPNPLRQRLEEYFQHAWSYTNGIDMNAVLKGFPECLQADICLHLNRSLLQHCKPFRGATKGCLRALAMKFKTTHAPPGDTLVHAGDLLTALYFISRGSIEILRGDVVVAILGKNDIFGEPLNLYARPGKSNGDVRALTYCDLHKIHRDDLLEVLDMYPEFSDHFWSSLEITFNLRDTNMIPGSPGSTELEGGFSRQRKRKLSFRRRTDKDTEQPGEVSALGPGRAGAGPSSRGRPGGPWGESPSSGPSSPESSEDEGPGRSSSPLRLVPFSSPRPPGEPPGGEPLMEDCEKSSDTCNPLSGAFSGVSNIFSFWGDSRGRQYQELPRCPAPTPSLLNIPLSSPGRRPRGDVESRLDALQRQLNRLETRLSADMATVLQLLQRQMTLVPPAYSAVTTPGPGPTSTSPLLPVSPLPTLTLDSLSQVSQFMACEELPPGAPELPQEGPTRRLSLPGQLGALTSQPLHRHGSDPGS
row,Structure (SMILES),"hERG current change (%, negative = inhibition) at 10uM [%]"
1,COc1ccc(-c2nn(-c3ccccc3C)cc2CNCCc2cnc[nH]2)cc1F,-70.6
2,COc1ccc(Nc2cc(C)nc3ncnn23)cc1Cl,-39.5
3,CC(=O)c1cccc(NC(=O)C(C)N(C)CC(=O)Nc2ccc(Cl)cc2)c1 (stereo not drawn),-5.14
4,CCOc1ncccc1C(=O)Nc1ccc(F)c(Cl)c1,24.1
5,CC1(C)Cc2c(cnn2-c2ccc(F)cc2)C(NC(=O)c2cnccn2)C1 (stereo not drawn),-37.6
6,O=C1C=C(c2cccc3c2oc2ccccc23)CCC1,-2.35
7,Cc1c(CCOC(=O)c2ccccc2)sc[n+]1Cc1ccccc1.[Cl-],-32.7
8,COc1ccc(NC(=O)CSc2nc(SC)ns2)c(OC)c1,2.53
9,O=C1CSC(c2cccs2)N1c1ccccc1 (stereo not drawn),15
10,CS(=O)(=O)c1ccccc1C(=O)Nc1cc2c(cc1C(=O)O)OCCCO2,-57.3
11,CCC(=O)c1ccc(OCC(=O)N2CCN(c3ccccn3)CC2)cc1,-31.5
12,CCOc1ccc(/C=N\NC(=O)c2c(C)nc3cc(C)ccn23)cc1,-2.47
13,CCOCCCN1C(=O)C2C(C(=O)Nc3ccc(OCC)cc3)C3C=CC2(O3)C1C(=O)NC1CCCCC1 (stereo not drawn),-72.8
14,CN(C(=O)c1ccccc1C(=O)OCC(=O)Nc1ccc(OC(F)F)cc1)c1ccccc1,-54
15,CCN1CCc2c(C#N)c(NCc3ccccc3)nc(N(CC)CC)c2C1,-68.5
16,CCOC(=O)C1(CCOc2ccccc2)CCN(Cc2cc(OC)c3c(c2)OCO3)CC1,-72.1
17,O=C(O)Cc1ccc(NC(=O)c2cnccn2)cc1,26.1
18,Cc1cc(Cl)c(OCCOCCN2CCNCC2)c(Cl)c1.O=C(O)C(=O)O,-7.47
19,Cc1c(Cl)cccc1NC(=O)CN1CCC(NC(=O)C2CCCCC2)CC1,-0.0286
20,O=C(NCCN1CCN(C(=O)c2ccc(Br)cc2)CC1)c1ccc(Br)cc1,-71.3

row,Structure (SMILES),"hERG current change (%, negative = inhibition) at 10uM [%]"
1,Cn1c(CN2CCCCC2)nc2cc(NC(=O)c3cccc(Br)c3)ccc21,-63.3
2,CCCCCc1c(C)nc(NCc2ccccc2)[nH]c1=O,-4.44
3,CCCc1cc(=O)oc2cc(C)c3c(C)coc3c12,5.51
4,CN(CCc1ccccn1)C(=S)NC(=O)c1ccco1,17.1
5,COc1ccc2oc(C(=O)c3ccccc3)c(N)c2c1,4.76
6,CCC1CCc2sc(C(=O)NCC3CCCO3)cc2C1 (stereo not drawn),-12.1
7,O=C(/C=C/c1cccc([N+](=O)[O-])c1)NC1CC2CCC1C2 (stereo not drawn),-24.7
8,COc1ccc(NC(=O)c2cc(S(=O)(=O)N(C)C)ccc2N2CCCC2)cc1Cl,12.7
9,O=C(c1ccc2c(c1)OCO2)C1CCCN(Cc2ccc(OC(F)F)cc2)C1 (stereo not drawn),-85.7
10,CCOc1ccc(-c2nc(C#N)c(N3CCN(C)CC3)o2)cc1,-32.5
11,Cc1ccc(CNC(=O)c2oc3ccc(S(=O)(=O)N4CCC5(CC4)OCCO5)cc3c2C)cc1,-3.35
12,CCOC(=O)C(=O)N1CCN(c2cc3c(cc2[N+](=O)[O-])n(C)c(=O)n3C)CC1,-24.2
13,CCOc1ccc(CCNC(=O)/C=C/c2ccco2)cc1OCC,-70
14,Cc1cccc(C(=O)NCCN2CCOCC2)c1[N+](=O)[O-],4.8
15,Cc1c(Cl)c([N+](=O)[O-])nn1CCCC(=O)Nc1cccc(Cl)c1,-51.7
16,COc1ccc(NC(=O)CSc2nnc(CNC(=O)COc3ccc(Cl)cc3)o2)c(OC)c1,-12.9
17,Cl.O=C(CCCN1CCOC(c2ccccc2)C1)c1ccc(F)cc1 (stereo not drawn),-60.7
18,COc1ccc(N2CCN(C(=O)C3CCCN(c4ncnc5c4nc4n5CCCCC4)C3)CC2)cc1 (stereo not drawn),-68.7
19,CC(=O)Nc1ccc2c(c1)nc(CN1CCCC1)n2C,-7.28
20,N#Cc1c(SCC(=O)Nc2nc3ccccc3s2)sc2c(O)cc(=O)[nH]c12,20.7

row,Structure (SMILES),"hERG current change (%, negative = inhibition) at 10uM [%]"
1,Cl.OCCNc1nc(Nc2ccc(Br)cc2)nc2ccccc12,-36.3
2,CCCn1c(SCC(=O)Nc2nc3c(s2)CCCC3)nc2c1c(=O)n(C)c(=O)n2C,-1.39
3,COCCCNC(=O)CN(c1cc(Cl)ccc1OC)S(C)(=O)=O,17.4
4,CCn1c(/C=C/Nc2ccccc2)[n+](CC)c2ccc(Cl)cc21.[I-],-78.6
5,O=C(Nc1ccnn1C1CCN(Cc2cccc(O)c2)CC1)C1CCCC1,-36.5
6,O=C([O-])C(CCCCNS(=O)(=O)c1ccc(F)cc1)NS(=O)(=O)c1ccc(F)cc1.[K+] (stereo not drawn),20.3
7,O=C(COC(=O)c1ccc(Br)o1)Nc1ccc(Br)cc1,19
8,Cc1ccc(C(=O)N2CCN(Cc3ccc4c(c3)OCO4)CC2)cc1C,-14.4
9,Cc1ccc(C)c(NC(=O)C2C3CCCC2C3c2ccccc2)c1 (stereo not drawn),6.75
10,CC1CCCN(CCCNC(=O)CCn2nc(-c3ccccc3)ccc2=O)C1 (stereo not drawn),-39
11,CCc1cc(=O)oc2cc(C)cc(OC(C)C(=O)NCc3cccnc3)c12 (stereo not drawn),-32.9
12,O=C(NCCCn1ncc2ccccc21)c1cc(COc2c(F)cccc2F)on1,6.73
13,OCCC1CN(C2CSCCSC2)CCN1Cc1ccccc1 (stereo not drawn),11.9
14,Cn1c(SCC(=O)N/N=C/c2cc([N+](=O)[O-])ccc2O)nnc1-c1ccccc1,10.5
15,NC(=O)c1ccsc1NC(=O)COC(=O)c1cnccn1,2.13
16,O=C(c1cc2c(=O)oc3ccccc3c2s1)N1CCOCC1,-0.51
17,Cc1ccccc1-n1c(SCc2cc(=O)n3ccccc3n2)nc2[nH]ncc2c1=O,-35.2
18,Cc1ccc(NC(=O)N2CCCc3ccccc32)cc1,-6.25
19,COc1ccc2oc(C(=O)Nc3nccs3)c(C)c2c1,16.7
20,Cc1ccc(CNc2nc(C)nc3sc4c(c23)CCC4)cc1,-4.22
